A selection: hits, their analogues and other compounds. The true share with any hit is near 13%.
HCMV inh: human cytomegalovirus inhibition; AID 1259415; HFF cells, HCMV-luciferase reporter, 72 h; stronger effect = lower value; hit rate 4.5% among 410,000; activity change, negative = inhibition, % at 57.5 µM; in the data active = activity change below about -60%; inconclusive = no clear call, values can overlap the other calls; inactive = above about -39%
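HFF cells seeded 16 h at 37C, treated with compounds, infected with luciferase-reporter HCMV at MOI 1 PFU/cell; luciferase read at 72 h post infection, normalized to buffer-only and Salinomycin controls.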
Pf growth 96h: inhibits malaria parasite growth, 96 h. P. falciparum luciferase reporter growth, 96 h. Potency, µM (titrated, usually from 28.7 µM), hits mostly inhibitors. hit rate 6.9% among 320,000. AID 504834
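P. falciparum expressing integrated firefly luciferase, in erythrocytes at 2% hematocrit, 0.05% parasitemia, incubated with compounds 96 h at 37 C, 5% CO2. Growth inhibition read as loss of luminescence; two-generation exposure targets delayed-death apicoplast inhibitors.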
HCV inh: inhibitors of hepatitis C virus infection. Potency, µM (doses to about 41.8 µM), usual class: inhibitors. hit rate 3.4% among 340,000. Huh7.5.1 HCVcc-Cre infection, luciferase reporter, 44 h
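1,000 cells/well; 4 h culture; + compound; + HCVcc-Cre (~0.5 moi); 44 h; luciferase substrate, RT 15 min; read 15 sec.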
Pf growth 48h: inhibits P. falciparum growth in the first generation, 48 h. P. falciparum luciferase growth in erythrocytes, 48 h. Potency, µM (titrated, usually from 28.7 µM), hits mostly inhibitors. hit rate 5.9% among 310,000
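Parasite viability was followed by luminescence of a genomically integrated firefly luciferase. Cultures held 0.1% parasitemia at 2% hematocrit (final), incubated under 5% CO2 at 37 C.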
Large screens that a line does not name were inactive; ! = not confirmed by another sample. Unless noted, calls come from the whole dose curve; as a rule, active = well fitted inhibition curve with a large enough effect; inconclusive = small, poorly fitted or top-dose-only effect, or another doubt; inactive = no such curve, though single readings can be large or run the other way.

CCC(C(=O)NC1CC1)n1nc(C)c2c(C)n(-c3ccc(C)cc3)nc2c1=O (configuration not stated)	HCMV inh inconclusive, Pf growth 96h inconclusive, HCV inh inconclusive
Cc1nc(NC(=O)C(C)(C)C)sc1-c1csc(N)n1	none (no result: Pf growth 96h, HCV inh, Pf growth 48h)
O=C(Nc1ccccc1)N1CCn2c1nc1ccccc12	HCV inh inconclusive
CC(Oc1ccccc1F)C(=O)Nc1ccc(-c2nc3ccccc3s2)cc1 (configuration not stated)	none (no result: Pf growth 96h, HCV inh, Pf growth 48h)
CCOC(=O)N1CCN(C(=O)c2ccc(OC)c(OC)c2)CC1	none
C[C@@H](C(=O)Nc1ccc2ccccc2c1)[C@H]1C[C@]1(C)[C@H](NS(=O)(=O)c1ccc(-c2ccccc2)cc1)c1ccccc1	Pf growth 96h 8.3µM, Pf growth 48h 12µM
O=C(Sc1cccc2cccnc12)c1ccc(F)cc1	HCMV inh -100, Pf growth 96h inconclusive, Pf growth 48h 6.6µM (no result: HCV inh)
CCOc1ccc(N(C)S(=O)(=O)c2ccc(C)c(C(=O)Nc3nnc(C4CC4)s3)c2)cc1	Pf growth 96h inconclusive, Pf growth 48h 4.15µM
O=C(O)CCc1ccc(-c2ccccc2)n1NC(=O)c1ccco1	none
CCOC(=O)COn1c(=O)c(-c2ccc(OC)cc2)[n+]([O-])c2ccccc21	HCMV inh -61.1
Cc1ccccc1Cn1c(SCc2ccc(C(=O)NC(C)c3ccccc3)cc2)nc2ccncc21 (configuration not stated)	none (no result: Pf growth 96h, HCV inh, Pf growth 48h)
COC(=O)C1=C(C)NC(=O)/C1=C\c1cc(C)n(-c2ccccc2C)c1C	Pf growth 96h 9.3µM, HCV inh inconclusive (no result: Pf growth 48h)
CC1CC(=S)Nc2ccccc2N1C(=O)Nc1ccccc1 (configuration not stated)	Pf growth 96h inconclusive, Pf growth 48h 3.29µM
Fc1ccc2nc(-c3ccc(CN4CCC5(CC4)CNc4ccccc45)cc3)c(-c3ccccc3)nc2c1	none (no result: Pf growth 96h, HCV inh, Pf growth 48h)
O=C(CSc1nnc(-c2ccc(Cl)cc2)o1)N1CCc2ccccc21	none (no result: Pf growth 96h, HCV inh, Pf growth 48h)
Cc1cc(C)cc(N(CCC(=O)Nc2nnc(C3CC3)s2)S(=O)(=O)c2ccc(Cl)cc2)c1	HCMV inh -61.4, HCV inh inconclusive
COc1ccc(S(=O)(=O)N(CC(=O)Nc2ccc(S(=O)(=O)N3CCOCC3)cc2)c2ccccc2)cc1	HCMV inh -85.0, HCV inh 5.62µM, Pf growth 48h inconclusive
O=C(NCCCc1nc2ccccc2[nH]1)c1ccc(F)cc1	Pf growth 96h 10.4µM
O=C(Cc1cccs1)Nc1ccc(Cl)c(S(=O)(=O)N2CCOCC2)c1	HCMV inh inconclusive, Pf growth 96h inconclusive, HCV inh inconclusive, Pf growth 48h 10µM
Cc1cccc(CC(=O)NC2CC(=O)N(c3cccc(F)c3)C2)c1 (configuration not stated)	none (no result: Pf growth 96h, HCV inh, Pf growth 48h)
O=c1[nH]c(/C(Cl)=C/c2cc(Cl)ccc2O)nc2cc(Cl)ccc12	HCMV inh -70, Pf growth 96h 9.3µM
CC1C(=O)N2CCCc3cc(S(=O)(=O)N4CCN(c5ccccc5F)CC4)cc1c32 (configuration not stated)	HCMV inh inconclusive, HCV inh inconclusive, Pf growth 48h 11.7µM
Cc1nc(N)sc1-c1csc(Nc2cccc(O)c2)n1	HCV inh inconclusive
COc1ccccc1Cc1nc2ccccc2nc1SCC(=O)N1CCN(c2ccccc2)CC1	none (no result: Pf growth 96h, HCV inh, Pf growth 48h)
COc1ccc2c(c1)[C@@H](NC(C)=O)[C@H](C)[C@@H](c1ccccc1)N2C(C)=O	none (no result: Pf growth 96h, HCV inh, Pf growth 48h)
O=C(CNC(=O)c1ccc(Br)cc1)NCCc1nc2ccccc2[nH]1	none (no result: Pf growth 48h)
O=C(c1ccccc1)c1ccc2nc(N3CCN(C(=O)c4ccco4)CC3)c3nncn3c2c1	Pf growth 96h 3.29µM (no result: Pf growth 48h)
Cc1nc2ccccc2nc(=O)c1NNc1ccccc1	Pf growth 96h 6.7µM!, HCV inh inconclusive
C/C(=N\NC(=O)C(C)Oc1ccc([N+](=O)[O-])cc1)c1ccccn1 (configuration not stated)	HCMV inh -104, Pf growth 96h 2.1µM, HCV inh inconclusive, Pf growth 48h inconclusive
CN1CCN(C(=O)COc2ccc(N(C)S(=O)(=O)c3ccc(F)cc3)cc2)CC1	none
COc1ccc(CCNC(=O)COc2cc(O)c3c(c2)OC(C)(C)CC3=O)cc1OC	Pf growth 96h inconclusive, HCV inh 3.2µM, Pf growth 48h inconclusive
CCOC(=O)c1cc(-c2ccccc2)sc1NC(=O)C(C)Sc1nnc(C)s1 (configuration not stated)	Pf growth 96h inconclusive, HCV inh inconclusive, Pf growth 48h 13µM
Cc1ccc(C)c(N2CCN(S(=O)(=O)c3ccc4c(c3)CC(C)N4C(=O)C3CC3)CC2)c1 (configuration not stated)	HCMV inh inconclusive, HCV inh inconclusive, Pf growth 48h inconclusive
Cc1ccc(S(=O)(=O)N2CCN(Cc3ccco3)CC2)cc1C	HCMV inh inconclusive
COc1ccc(CNS(=O)(=O)c2cc(-c3cc(C)no3)ccc2OC)cc1OC	Pf growth 96h inconclusive
Cc1ccc(C)c(N2CCN(S(=O)(=O)c3ccc4c(c3)CCCN4C(=O)C3CCC3)CC2)c1	none (no result: Pf growth 96h, HCV inh, Pf growth 48h)
CC(C)CC(=O)Nc1nc2nc(-c3ccccc3)cc(=O)n2[nH]1	none (no result: Pf growth 96h, HCV inh, Pf growth 48h)
O=C(/C=C/c1ccccc1)c1c(O)n(CCc2ccccc2)c(=O)[nH]c1=O	none
